Measurements reported in PubChem BioAssay (NCATS).
Results filed as inconclusive are left out. Unmarked numbers belong to inactive results. Activity calls are given as the source filed them. Calls follow the shape of the dose curve; as a rule, active = well fitted cell-killing curve with a large enough effect; inconclusive = small, poorly fitted or top-dose-only effect, or effect the other way; inactive = no such curve, though single readings can be large or run the other way.

Assay: Quantitative High-Throughput drug screen in 47 multiple myeloma cell lines against the NCATS MIPE library collection: ARD_JJKsccE7 cell viability assay (AID 1918929)
Details: ARD myeloma cell line viability, CellTiter-Glo, 48 h; series mostly up to 45.8 µM; viability: at the top concentration
From the text: PI: Beverly A. Mock Ph.D.
Laboratory of Cancer Biology and Genetics,
Center for Cancer Research, National Cancer Institute,
National Institute of Health, Bethesda, Maryland
Drug resistance and disease progression are common in multiple myeloma (MM) patients, underscoring the need for new therapeutic combinations. […] We hypothesized that effective combinations would reduce MYC expression and enhance p16 activity. […] These preclinical data identify potentially useful drug combinations for evaluation in drug-resistant MM and reveal potential mechanisms of combined drug sensitivity.
Described herein is the primary MIPE qHTS used to cherrypick compounds. Validated compounds were then further tested for potential synergistic activiy.
[1] Peat TJ, Gaikwad SM, Dubois W, Gyabaah-Kessie N, Zhang S, Gorjifard S, Phyo Z, Andres M, Hughitt VK, Simpson RM, Miller MA, Girvin AT, Taylor A, Williams D, D'Antonio N, Zhang Y, Rajagopalan A, Flietner E, Wilson K, Zhang X, Shinn P, Klumpp-Thomas C, McKnight C, Itkin Z, Chen L, Kazandijian D, Zhang J, Michalowski AM, Simmons JK, Keats J, Thomas CJ, Mock BA. Drug combinations identified by high-throughput screening promote cell cycle transition and upregulate Smad pathways in myeloma. Cancer Lett. 2023 Aug 1;568:216284. doi: 10.1016/j.canlet.2023.216284. Epub 2023 Jun 24. PMID: 37356470; PMCID: PMC10408729.
SEQUENCE No. (e.g., 1, 2, 3, etc.); […] (e.g., Cells, Incubation, Reagent, etc.); VALUE and DESCRIPTION.
1; Cells; 5 uL; white, solid bottom 1536-well Greiner assay plate.
2; Compounds; 23 nL; Kalypsis pin tool (Wako USA) equipped with a 1536-well pin head to transfer to the assay plates.
3; Incubation; 48 hours; 37C incubation.
4; Reagent;5uL; CellTiter Glo (Promega).
5; Detector; 425V; Luminescence; Viewlux PerkinElmer.
NOTES (numbers refer to Sequence numbers above)
1. The cell-based screening methods employed in this study were like those previously published. Briefly, the corresponding myeloma cell lines were screened in 1,536-well plates with 500 cells, 5-uL per well for inhibition of cell viability (assessed by measuring ATP levels with CellTiterGlo).
2. NCATS MIPE 4.0 library of approved and investigational drugs were added using the Kalypsis pin tool. Wells treated with DMSO only for 100% viability and media only wells for 0% viability were used as controls.
3. The assay plates were covered and incubated for 48 hours in a 37C, 5% CO2 incubator with controlled humidity.
4. After 48 hours, CellTilter-GloTM luminescent substrate mix (Promega) reagent was added to the assay plate and plates we incubated for 5 min at room temperature.
5. Signal was measured as median relative luminescence units on a ViewLux (PerkinElmer) multiplate reader.
[1] Heske CM, Davis MI, Baumgart JT, Wilson K, Gormally MV, Chen L, Zhang X, Ceribelli M, Duveau DY, Guha R, Ferrer M, Arnaldez FI, Ji J, Tran HL, Zhang Y, Mendoza A, Helman LJ, Thomas CJ. Matrix Screen Identifies Synergistic Combination of PARP Inhibitors and Nicotinamide Phosphoribosyltransferase (NAMPT) Inhibitors in Ewing Sarcoma. Clin Cancer Res. 2017 Dec 1;23(23):7301-7311. doi: 10.1158/1078-0432.CCR-17-1121. Epub 2017 Sep 12. PMID: 28899971; PMCID: PMC6636827.
Potency is read from the fitted curve at half-maximal effect.

| Structure (SMILES) | viability | Potency |
| --- | --- | --- |
| Cc1cnc(-c2cc(N3CCN(C(=O)CCS(C)(=O)=O)CC3)ncc2Cl)c(C)c1 | 90.6% |  |
| COc1cc([C@H]2Oc3cc([C@H]4Oc5cc(O)cc(O)c5C(=O)[C@H]4O)ccc3O[C@H]2CO)ccc1O | 140% |  |
| Cc1cccc(Nc2nc(N[C@@H]3CCCC[C@H]3N)ncc2C(N)=O)c1 |  | 20.9 µM (active) |
| C[C@@H]1[C@H](C)CC[C@]2(C(=O)O)CC[C@]3(C)C(=CC[C@@H]4[C@@]5(C)CC[C@H](O)C(C)(C)[C@H]5CC[C@]43C)[C@@H]12 | 112% [at 92.2 µM] |  |
| COc1c(C)cnc(Cn2cnc3c(Cl)nc(N)nc32)c1C |  | 0.0418 µM (active) |
| Cc1c(-c2cccc3c(CCCOc4cccc5ccccc45)c(C(=O)O)n(Cc4cccnc4)c23)c(COc2ccc(N3CCN([S+](=O)([O-])N(C)C)CC3)cc2)nn1C | 97.6% |  |
| CC[C@H](CC#N)OC(=O)N[C@@H](C)c1cccc(NC(=O)Nc2ccc(-c3cnco3)c(OC)c2)c1 |  | 14.8 µM (active) |
| Cc1cc(-c2ncc(CC(=O)Nc3ccc(-c4cnccn4)cn3)cc2C)ccn1 |  | 9.35 µM (active) |
| C[C@@H]1O[C@@H](O[C@H]2CC[C@@]3(C)[C@H](CC[C@@H]4[C@H]3C[C@@H](O)[C@]3(C)[C@@H](C5=CC(=O)OC5)CC[C@]43O)C2)C[C@H](O)[C@@H]1O[C@H]1C[C@H](O)[C@H](O[C@H]2C[C@H](O)[C@@H](O)[C@@H](C)O2)[C@H](C)O1 (stereo in doubt) |  | 0.121 µM (active) |
| O=C(Nc1cccc(C(F)(F)F)c1)Nc1cc(S(=O)(=O)NC2CC2)ccc1-c1ccsc1 | 128% |  |
| Cn1cnc(-c2cc3nccc(Oc4ccc(NC(=S)NC(=O)Cc5ccccc5)cc4F)c3s2)c1 |  | 18.7 µM (active) |
| Oc1cc(O)cc(C=Cc2ccc(O)c(O)c2)c1 |  | 9.35 µM (active) |
| C[C@@H]1C[C@H]2[C@@H]3CCC4=CC(=O)C=C[C@]4(C)[C@@]3(F)[C@@H](O)C[C@]2(C)[C@@]1(O)C(=O)CO |  | 0.0093 µM (active) |
| COc1ccc2c(c1)c(C1=C(c3c[nH]c4ccccc34)C(=O)NC1=O)cn2CCCN(C)C |  | 23.5 µM (active) |
| COc1cc([C@@H]2c3cc4c(cc3[C@@H](O[C@@H]3O[C@@H]5CO[C@@H](C)O[C@@H]5[C@H](O)[C@@H]3O)[C@H]3COC(=O)[C@H]23)OCO4)cc(OC)c1O | 78.1% |  |
| O=c1[nH]c(=O)n([C@H]2C[C@@H](O)[C@@H](CO)O2)cc1I |  | 3.32 µM (active) |
| CC(C)(C)c1[nH]cnc1C=c1[nH]c(=O)c(=Cc2ccccc2)[nH]c1=O | 3.39% [at 92.2 µM] |  |
| C[C@@H]1CC=CC=CC=CC=C[C@@H](O[C@@H]2O[C@H](C)[C@@H](O)[C@H](N)[C@H]2O)C[C@@H]2O[C@](O)(C[C@@H](O)C[C@@H]3O[C@@H]3C=CC(=O)O1)C[C@H](O)[C@@H]2C(=O)O | 145% |  |
| NC1(C(=O)N[C@@H](CCO)c2ccc(Cl)cc2)CCN(c2ncnc3[nH]ccc23)CC1 |  | 0.0469 µM (active) |
| O=c1cc(-c2ccc(O)c(O)c2)oc2cc(O)cc(O)c12 | 113% |  |

| Structure (SMILES) | viability | Potency |
| --- | --- | --- |
| O=S(=O)(O)c1ccc2cc(N=Nc3cc(S(=O)(=O)O)c4cccnc4c3O)ccc2c1 | 108% |  |
| COc1cc(C=CC(=O)O)ccc1O | 96% |  |
| Cc1nc(NC(=O)N2CCC[C@@H]2C(N)=O)sc1-c1csc(C(C)(C)C)n1 |  | 0.372 µM (active) |
| COc1ccc2cc1Oc1ccc(cc1)C[C@H]1c3cc(c(OC)cc3CCN1C)Oc1c(OC)c(OC)cc3c1[C@H](C2)N(C)CC3 |  | 6.62 µM (active) |
| C[C@H]1O[C@@H](n2cc(F)c(=O)[nH]c2=O)[C@H](O)[C@H]1O |  | 1.32 µM (active) |
| CC1(C)C(N(O)C(=O)Nc2ccc(Cl)cc2)N(c2ccc(Cl)cc2)C(=O)N1CC(=O)NN=CC=Cc1ccc([N+](=O)[O-])o1 (stereo not given) | 127% |  |
| Cc1cn([C@@H]2C[C@@H](O)[C@H](CO)O2)c(=O)[nH]c1=O | 89.1% |  |
| Nc1ncnc2c1c(-c1cccc(OCc3ccccc3)c1)cn2C1CC(CN2CCC2)C1 (stereo not given) |  | 2.96 µM (active) |
| CC(C)Oc1cc(Nc2nc(N[C@@H](C)c3ccc(F)cn3)ncc2Cl)[nH]n1 |  | 14.8 µM (active) |
| O=S(=O)(NCCNCC=Cc1ccc(Br)cc1)c1cccc2cnccc12 |  | 10.5 µM (active) |
| C[C@H]1COC2=C1C(=O)C(=O)c1c2ccc2c1CCCC2(C)C | 85.7% |  |
| COc1cc(CNC(=O)CCCCC=CC(C)C)ccc1O | 104% |  |
| CCNC(=O)[C@H]1O[C@@H](n2cnc3c(N)nc(NCCc4ccc(CCC(=O)O)cc4)nc32)[C@H](O)[C@H]1O | 141% |  |
| COc1ccc(CCC(=O)Nc2nc3ccc(Cl)cc3s2)cc1OC | 116% |  |
| N#CC1(c2cccc(C(=O)Nc3cc(Oc4ccc5nc(NC(=O)C6CC6)sc5n4)ccc3F)c2Cl)CC1 |  | 0.59 µM (active) |
| CN(C)CCOc1ccc(C(=C(CCCl)c2ccccc2)c2ccccc2)cc1 | 108% |  |
| Cc1ccc(C(=O)N(CCCN)[C@@H](c2oc3cc(Cl)ccc3c(=O)c2Cc2ccccc2)C(C)C)cc1 |  | 0.001 µM (active) |
| CN[C@@H]1[C@@H](O)[C@@H](O[C@@H]2[C@@H](O)[C@H](O[C@H]3O[C@H](CN)[C@@H](O)[C@H](O)[C@@H]3O)[C@@H](N)C[C@@H]2NC(=O)[C@@H](O)CN)OC[C@]1(C)O | 120% |  |
| CC[C@H](C=C[C@@H](C)[C@H]1CC[C@H]2[C@@H]3CC=C4C[C@@H](O)CC[C@]4(C)[C@@H]3CC[C@]12C)C(C)C | 101% [at 23.2 µM] |  |
| CN1c2ccccc2C(=O)N2CCc3c([nH]c4ccccc34)C21 (stereo not given) | 140% |  |
